This is part of a sample that, as a whole, favours compounds with a hit. Of some 83,000 tested, about 20% had one in any assay.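 Compound tested at a single concentration for 48 hours in 96-well plates; a percent growth value below 10 was scored as active.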 Values without a mark were called inactive. Active and inactive are the calls of the source.
Assays:
Experiment in all cases: NCI-60 one-dose screen, 48 h (100 = growth as untreated, 0 = no growth, -100 = all killed)
Details in all cases: 10 µM unless noted
NCI-H226 lung = tested on: NCI-H226 lung
NCI-H322M lung = tested on: NCI-H322M lung
HOP-62 NSCLC = tested on: HOP-62 NSCLC
NCI-H460 lung = tested on: NCI-H460 lung
HOP-92 NSCLC = tested on: HOP-92 NSCLC
NCI-H522 lung = tested on: NCI-H522 lung
A549/ATCC NSCLC = tested on: A549/ATCC NSCLC
786-0 renal = tested on: 786-0 renal
COLO 205 colon = tested on: COLO 205 colon
DU-145 prostate = tested on: DU-145 prostate
K-562 leukemia = tested on: K-562 leukemia
MALME-3M melanoma = tested on: MALME-3M melanoma
MDA-MB-231 breast = tested on: MDA-MB-231 breast
RXF 393 renal = tested on: RXF 393 renal
SF-268 CNS = tested on: SF-268 CNS
SF-295 CNS = tested on: SF-295 CNS
SF-539 CNS = tested on: SF-539 CNS
UACC-257 melanoma = tested on: UACC-257 melanoma
M14 melanoma = tested on: M14 melanoma
HCT-15 colon = tested on: HCT-15 colon

Structure (SMILES)	growth (NCI-H226 lung)	growth (NCI-H322M lung)	growth (HOP-62 NSCLC)	growth (NCI-H460 lung)	growth (HOP-92 NSCLC)	growth (NCI-H522 lung)	growth (A549/ATCC NSCLC)	growth (786-0 renal)	growth (COLO 205 colon)	growth (DU-145 prostate)	growth (K-562 leukemia)	growth (MALME-3M melanoma)	growth (MDA-MB-231 breast)	growth (RXF 393 renal)	growth (SF-268 CNS)	growth (SF-295 CNS)	growth (SF-539 CNS)	growth (UACC-257 melanoma)	growth (M14 melanoma)	growth (HCT-15 colon)
O=c1[nH]c2ccccc2cc1CSc1ccccc1Nc1nccc(-c2ccc(C(F)(F)F)cc2)n1	56.8%	90.5%	78.5%	40.8%	20.5%	80%	57.6%	45.4%	104%	73.4%	58.6%	63.6%	69%	2.21% (active)	70.4%	72.7%	45.5%	104%	92.1%	69.1%
C/C(=C(/c1ccc(Cl)cc1)c1ccc(OCCN)cc1)c1ccc(C)cc1	112%	103%	103%	100%	87.2%	99.4%	97.7%	102%	114%	106%	90.8%	101%	94.4%	112%	100%	98.7%	93.8%	104%	102%	101%
O=C1NC(=C(Cl)Cl)/C(=N/S(=O)(=O)N2CCCCC2CC2(C(F)(F)F)N=N2)N1 (stereo not given)	89.7%	97.9%	96%	84.6%	-51.6% (active)	-59.3% (active)	111%	-24.7% (active)	-17.5% (active)	74%	2.72% (active)	-71% (active)	-21.4% (active)	-28.8% (active)	49.3%	99.3%	-22% (active)	82.6%	24.4%	-67.3% (active)
C#Cc1nc(C2=C(C)C(OC(=O)CCC(=O)O)CC2)cs1 (stereo not given)	106%	104%	111%	107%	106%	101%	90.7%	-86.5% (active)	122%	106%	104%	107%	104%	113%	99.9%	108%	100%	102%	103%	99.8%
N#Cc1nc(-c2ccccc2)oc1S(=O)(=O)N1CCN(CCc2ccccn2)CC1	98.1%	95.6%	109%	100%	38.1%	-66% (active)	103%	8.4% (active)	30.1%	75.4%	6.82% (active)	-66.9% (active)	38.9%	-54.7% (active)	109%	99.2%	68.7%	77%	15.2%	-27.2% (active)
Fc1ccc(-c2cc3nc(C(Cl)Cl)nc(-c4ccc(Cl)cc4)n3n2)cc1	78.9%	-44.9% (active)	-25.8% (active)	-66.3% (active)	24.7%	30.3%	-58.2% (active)	47.4%	-56.6% (active)	-23% (active)	24.3%	37.4%	7.4% (active)	-55.5% (active)	26.2%	9.78% (active)	21%	39.1%	22.3%	12.1%
COc1ccc(/C=C2\SC(=Nc3cc(C)on3)NC2=O)cc1	102%	97.7%	96%	103%	94.4%	100%	102%	102%	103%	109%	100%	95.9%	106%	102%	104%	95.2%	99.3%	96.7%	92.2%	99.3%
CC(C)(C)Nc1nc2c(OCCc3ccccc3)cccn2c1-c1cccc(F)c1	-7.74% (active)	20.1%	-33.2% (active)	-11% (active)	-27% (active)	-0.543% (active)	12.3%	5.13% (active)	-75% (active)	22.7%	1.65% (active)	-10.8% (active)	-40.9% (active)	-43% (active)	18.8%	-38.2% (active)	-62.6% (active)	1.34% (active)	-3.59% (active)	-60.2% (active)

— PubChem BioAssay (NCI)
